The values below come from PubChem BioAssay (NCI).

The structures appear in SMILES notation. The panel holds about 83,000 compounds, 20% with a hit somewhere; the sample as a whole holds those more often.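 Activity criterion: percent growth below 10, measured after cells in 96-well plates were exposed to a single compound concentration for 48 hours.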 A number with no mark means an inactive call. Activity calls are given as the source filed them.

Test in all cases: NCI-60 one-dose screen, 48 h (100 = growth as untreated, 0 = no growth, -100 = all killed)
In one experiment the test system is NCI-H23 lung. The following applies: 10 µM unless noted.
Another experiment relates to NCI-H226 lung. The following applies: 10 µM unless noted.
A further experiment deals with NCI-H322M lung. The following applies: 10 µM unless noted.
Another experiment concerns HOP-62 NSCLC. The following applies: 10 µM unless noted.
The test system of the next experiment is NCI-H460 lung. The following applies: 10 µM unless noted.
Another experiment relates to HOP-92 NSCLC. The following applies: 10 µM unless noted.
A further experiment relates to NCI-H522 lung. The following applies: 10 µM unless noted.
The next experiment relates to A549/ATCC NSCLC. The following applies: 10 µM unless noted.
In a further experiment the test system is 786-0 renal. Conditions: 10 µM unless noted.
The next experiment deals with COLO 205 colon. The following applies: 10 µM unless noted.
Another experiment has as its system DU-145 prostate. The following applies: 10 µM unless noted.
A further experiment deals with K-562 leukemia. Conditions: 10 µM unless noted.
The next experiment concerns MALME-3M melanoma. The following applies: 10 µM unless noted.
Another experiment concerns MDA-MB-231 breast. The following applies: 10 µM unless noted.
The subject of a further experiment is RXF 393 renal. The following applies: 10 µM unless noted.
Another experiment deals with SF-268 CNS. Conditions: 10 µM unless noted.
The test system of the next experiment is SF-295 CNS. Conditions: 10 µM unless noted.
Another experiment deals with SF-539 CNS. The following applies: 10 µM unless noted.
Another experiment deals with UACC-257 melanoma. The following applies: 10 µM.
In a further experiment the test system is M14 melanoma. Conditions: 10 µM unless noted.

On to `CN1CCN(c2ccc3c(C(N)=O)c(NC(=O)c4ccc(C(C)(C)C)cc4)sc3c2)CC1`, for which the growth in the experiment on NCI-H23 lung is 79.7%; with NCI-H226 lung it was 104%; with NCI-H322M lung it was 94.7%; in the experiment on HOP-62 NSCLC it was 86.6%; in the experiment with NCI-H460 lung, 53.8%; in the experiment on HOP-92 NSCLC it was 79%. Besides, the growth is 103% in the experiment with NCI-H522 lung; 76.2% in the experiment with A549/ATCC NSCLC; 71.2% in the experiment with 786-0 renal; 70.1% in the experiment with COLO 205 colon; 87.4% with DU-145 prostate; 21.2% with K-562 leukemia. Further, the growth is 81.6% in the experiment with MALME-3M melanoma; 90.6% with MDA-MB-231 breast; 81.8% with RXF 393 renal; 97.6% in the experiment with SF-268 CNS; 79.8% in the experiment with SF-295 CNS; 63.6% in the experiment on SF-539 CNS. Besides, the growth is 92.7% in the experiment on UACC-257 melanoma and 90% with M14 melanoma.
For the molecule `CCOC(=O)c1nn(-c2ccc(C)cc2)c(=O)c2c(N)c(C#N)c(-c3ccc(OC)cc3)cc12`, the growth was 101% in the experiment with NCI-H23 lung; 94.4% in the experiment on NCI-H226 lung; 97.4% in the experiment with NCI-H322M lung; 81.3% in the experiment with HOP-62 NSCLC; 101% with NCI-H460 lung; 91.9% in the experiment on HOP-92 NSCLC. The growth is 86.7% with NCI-H522 lung; 108% with A549/ATCC NSCLC; 108% in the experiment with 786-0 renal; 110% in the experiment on COLO 205 colon; 109% with DU-145 prostate; 118% with K-562 leukemia. Also, the growth in the experiment with MALME-3M melanoma was 93.8%; in the experiment with MDA-MB-231 breast, 84.8%; in the experiment on RXF 393 renal, 104%; in the experiment on SF-268 CNS, 95.5%; with SF-295 CNS, 103%; with SF-539 CNS, 102%. For the same molecule, the growth in the experiment on UACC-257 melanoma is 107%; in the experiment on M14 melanoma, 102%.
For the molecule `O=C(NNc1nc2cc(F)cc(F)c2n2cccc12)c1ccncn1`, the growth with NCI-H23 lung is 17.6%; with NCI-H226 lung it was 7.28% (active); with NCI-H322M lung, 28.6%; with HOP-62 NSCLC it was 13.1%; in the experiment on NCI-H460 lung, 7.43% (active); in the experiment with HOP-92 NSCLC, 67.4%. The growth was -12.4% (active) in the experiment on NCI-H522 lung; 13.4% in the experiment on A549/ATCC NSCLC; 7.83% (active) with 786-0 renal; 11.5% in the experiment with COLO 205 colon; 18.7% with DU-145 prostate; 8.02% (active) in the experiment on K-562 leukemia. Besides, the growth with MALME-3M melanoma is 28.3%; in the experiment on MDA-MB-231 breast, 32.2%; with RXF 393 renal, 18.8%; in the experiment on SF-268 CNS, 12.5%; in the experiment on SF-295 CNS it was 15.1%; with SF-539 CNS, 7.47% (active). In addition, the growth in the experiment with UACC-257 melanoma was 5.21% (active); with M14 melanoma it was 4.27% (active).
Regarding `Cc1[nH]nc2ccc(-c3nc4cnc(N5CCN(C)CC5)cn4c3Nc3ccc(F)cc3Br)cc12`, the growth with NCI-H23 lung is 80.4%; in the experiment with NCI-H226 lung it was 87.9%; with NCI-H322M lung it was 63.3%; with HOP-62 NSCLC, 67.1%; in the experiment with NCI-H460 lung, 69.6%; in the experiment with HOP-92 NSCLC, 61.5%. For the same molecule, the growth in the experiment on NCI-H522 lung is 67.6%; in the experiment on A549/ATCC NSCLC, 58.7%; with 786-0 renal it was 4.67% (active); in the experiment on COLO 205 colon, 36.7%; in the experiment with DU-145 prostate it was 51.8%; in the experiment on K-562 leukemia, 5.31% (active). The growth in the experiment on MALME-3M melanoma was 76.8%; in the experiment on MDA-MB-231 breast, 8.94% (active); in the experiment on RXF 393 renal it was 63.3%; with SF-268 CNS, 75.8%; in the experiment with SF-295 CNS, 66.3%; in the experiment with SF-539 CNS, -54.9% (active). Besides, in the experiment on UACC-257 melanoma, the growth is 78.8%.
As to `CC(=O)Nc1ccc(NC(=O)Nc2cccc(-c3nc(-c4ccc(NC(=O)c5cccs5)cc4Cl)no3)c2)cc1C(F)(F)F`, the growth with NCI-H23 lung is -60.2% (active); in the experiment on NCI-H226 lung, -41.2% (active); in the experiment on NCI-H322M lung, -8.96% (active); in the experiment with HOP-62 NSCLC it was -74.8% (active); in the experiment on NCI-H460 lung it was -59.4% (active); with HOP-92 NSCLC it was -46.8% (active). Further, the growth in the experiment with NCI-H522 lung was -39.6% (active); in the experiment with A549/ATCC NSCLC it was -27.1% (active); with 786-0 renal it was -43.4% (active); with COLO 205 colon, -64.4% (active); in the experiment on DU-145 prostate, -15.4% (active); in the experiment on K-562 leukemia, 1.01% (active). The growth with MALME-3M melanoma was -84.3% (active); with MDA-MB-231 breast, -60.6% (active); in the experiment on RXF 393 renal, -85% (active); in the experiment with SF-268 CNS, -38.8% (active); with SF-295 CNS, -62.9% (active); in the experiment with SF-539 CNS, -87.5% (active). Further, in the experiment with UACC-257 melanoma, the growth is -58.4% (active).
In the case of `C#C[C@]1(O)CC[C@H]2[C@@H]3CC=C4c5sc(Nc6cccc(Cl)n6)nc5CC[C@]4(C)[C@H]3CC[C@@]21C`, the growth is 16.1% in the experiment on NCI-H23 lung; 19.8% with NCI-H226 lung; 44.5% in the experiment on NCI-H322M lung; -8.39% (active) in the experiment with HOP-62 NSCLC; -2.3% (active) in the experiment with NCI-H460 lung; -5.56% (active) with HOP-92 NSCLC. Also, the growth in the experiment on NCI-H522 lung is -17.7% (active); with A549/ATCC NSCLC it was 18.5%; in the experiment with 786-0 renal, -54.8% (active); with COLO 205 colon it was 34.5%; with DU-145 prostate, 24.5%; with K-562 leukemia it was 3.91% (active). The growth with MALME-3M melanoma was -20.2% (active); in the experiment with MDA-MB-231 breast it was 9.05% (active); in the experiment with RXF 393 renal it was -57.4% (active); with SF-268 CNS, -16.5% (active); in the experiment with SF-295 CNS it was -70.2% (active); in the experiment with SF-539 CNS it was -60.2% (active). Further, the growth in the experiment on UACC-257 melanoma was -64.3% (active).
For `COc1ccc(NC(=O)[C@H](C)NC(=O)OC(C)(C)C)cc1C(=O)Nc1cccc(-c2cc(=O)c3c(OC)c(OC)c(OC)cc3o2)c1`, the growth with NCI-H23 lung was -24.8% (active); with NCI-H226 lung, 16%; in the experiment with NCI-H322M lung, -0.408% (active); with HOP-62 NSCLC, -17.5% (active); with NCI-H460 lung, -21.4% (active); in the experiment on HOP-92 NSCLC, -50% (active). Further, the growth with NCI-H522 lung is -46.4% (active); in the experiment on A549/ATCC NSCLC, 7.37% (active); in the experiment on 786-0 renal, 0.528% (active); in the experiment with COLO 205 colon, -70% (active); in the experiment with DU-145 prostate it was 23%; in the experiment on K-562 leukemia, 10.6%. For the same molecule, the growth was -13.2% (active) with MALME-3M melanoma; -46.4% (active) in the experiment with MDA-MB-231 breast; -84.4% (active) in the experiment with RXF 393 renal; 34.9% in the experiment on SF-268 CNS; -11.4% (active) with SF-295 CNS; -38.1% (active) with SF-539 CNS. Also, the figures for the growth in the experiment on UACC-257 melanoma and with M14 melanoma were -74.4% (active) and -52.3% (active), respectively.
